# Reference: PubChem BioAssay AID1645854 (Buhrlage Lab, Dana-Farber Cancer Institute and Novartis …, 2021)
# In all, about 47,000 compounds went through this assay and about 140 (0.3%) were called active. Rule as the data show it: active = inhibition above about 30%; inactive = the rest. For the sample, actives were picked, then their nearest neighbours and some compounds at random.
# Target: Ubiquitin carboxyl-terminal hydrolase 7 (Homo sapiens) (UniProt Q93009)
# Assay: inhibitors of human USP7 deubiquitinase (AID 1645854)
# Conditions: purified USP7, Ub-rhodamine cleavage fluorescence; at 20 µM; stronger effect = higher value
# Sequence of Ubiquitin carboxyl-terminal hydrolase 7 (Homo sapiens) (Q93009 whole entry, looked up): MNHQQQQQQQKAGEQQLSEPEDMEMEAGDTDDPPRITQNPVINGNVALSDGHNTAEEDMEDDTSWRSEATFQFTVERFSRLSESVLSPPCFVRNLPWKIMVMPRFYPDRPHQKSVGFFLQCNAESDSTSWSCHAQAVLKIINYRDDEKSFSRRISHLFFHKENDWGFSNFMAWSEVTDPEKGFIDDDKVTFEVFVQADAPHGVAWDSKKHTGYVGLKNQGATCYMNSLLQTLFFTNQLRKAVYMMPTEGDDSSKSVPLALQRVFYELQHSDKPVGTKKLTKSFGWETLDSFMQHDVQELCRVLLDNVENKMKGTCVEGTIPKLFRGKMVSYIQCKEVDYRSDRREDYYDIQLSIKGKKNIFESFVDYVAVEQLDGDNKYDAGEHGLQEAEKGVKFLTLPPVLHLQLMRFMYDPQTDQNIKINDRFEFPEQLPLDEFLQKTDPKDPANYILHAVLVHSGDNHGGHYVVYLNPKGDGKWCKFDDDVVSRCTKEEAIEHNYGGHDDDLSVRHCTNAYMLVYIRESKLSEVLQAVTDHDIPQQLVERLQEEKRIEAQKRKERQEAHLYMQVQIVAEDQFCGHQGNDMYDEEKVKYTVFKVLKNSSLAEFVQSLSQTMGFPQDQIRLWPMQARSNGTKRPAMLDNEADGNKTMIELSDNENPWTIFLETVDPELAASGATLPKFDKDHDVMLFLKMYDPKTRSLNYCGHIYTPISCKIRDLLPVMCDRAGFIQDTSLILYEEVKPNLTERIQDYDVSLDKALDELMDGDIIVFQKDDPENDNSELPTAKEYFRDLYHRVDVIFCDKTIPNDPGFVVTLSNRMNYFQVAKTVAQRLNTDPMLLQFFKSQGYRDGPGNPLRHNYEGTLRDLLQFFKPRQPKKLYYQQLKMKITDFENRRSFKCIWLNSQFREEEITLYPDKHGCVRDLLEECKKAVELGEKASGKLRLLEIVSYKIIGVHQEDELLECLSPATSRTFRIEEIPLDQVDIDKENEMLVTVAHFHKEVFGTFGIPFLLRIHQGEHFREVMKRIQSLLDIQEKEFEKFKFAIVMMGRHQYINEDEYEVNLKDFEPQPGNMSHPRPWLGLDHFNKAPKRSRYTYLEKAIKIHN
row,SMILES,inhibition
1,COc1c(O)c2c3c(c1O)C(=O)[C@@]1(O)C(=C3C(C)=CC2=O)O[C@@H](C)C1(C)C,-76.3% (inactive)
2,Cc1cccc(CNC(=O)c2ccc3c(c2)NC(=O)C2CCC(=O)N32)c1 (stereo not given),1.1% (inactive)
3,COc1cccc(N2CCN(C(=O)Nc3ccc4c(c3)NC(=O)CO4)CC2)c1,3.68% (inactive)
4,O=C1[C@H]2Cc3c([nH]c4ccccc34)CN2C(=O)CN1CC(O)c1ccccc1 (stereo not given in full),-145% (inactive)
5,NC(=O)c1ccccc1NC(=O)C1CN(c2nc3c(F)cccc3s2)C1,-0.695% (inactive)
6,Cc1cc(O)c(=O)cc2c1C[C@H]1CC(C)(C)/C=C/C[C@@]3(C)Oc4cc(=O)c(O)cc(C)c4C[C@@H]3C[C@H](O)[C@]1(C)O2,32.8% (active)
7,O=C(C1CCNCC1)N1CCN(c2ccccc2F)CC1,1.05% (inactive)
8,O=C(Nc1cc(C(F)(F)F)ccc1-n1cnc2ccccc21)c1ccc(S(=O)(=O)N2CCCCC2)cc1,12.8% (inactive)
9,O=C(O)COc1cc(O)c2c(=O)cc(-c3ccccc3)oc2c1,-6.31% (inactive)
10,CC(C)CCN1C[C@H]2CCN(C(=O)c3cnccn3)CC[C@H]2S1(=O)=O,-4.49% (inactive)
11,O=C1NC2(CCN(C(=O)Cc3ccc(F)cc3)CC2)N=C1c1ccc(Cl)cc1,-39.3% (inactive)
12,COc1ccc(Cn2c(=O)[nH]c3cc(C(=O)N4CCC(C(N)=O)CC4)ccc3c2=O)cc1,-1.91% (inactive)
13,O=C(NCc1ccc2c(c1)OCO2)C1(c2ccc(Cl)cc2)CCCC1,-12.3% (inactive)
14,CC1(C2CCN(C(=O)NC3CCCCC3)CC2)NC(=O)NC1=O (stereo not given),2.45% (inactive)
15,CC(C)(C)c1cc(-c2ccccc2)nc(-c2ccccc2)c1,1.78% (inactive)
16,Cn1c(CNC(=O)c2ccc(=O)[nH]c2)nc2ccccc21,3.71% (inactive)
17,COc1ccc2[nH]c3c(c2c1)CCN1C(=O)CN(CCc2ccccc2)C(=O)C31C (stereo not given),4.73% (inactive)
18,COc1ccccc1NS(=O)(=O)c1ccc2c(c1)C(=O)N(C)c1ncccc1O2,2.84% (inactive)
19,Cn1c(=O)c2ccc(C3CCN(C(=O)CN4CCCC4)C3)nc2n(C)c1=O (stereo not given),-2.1% (inactive)
20,Fc1ccc(-c2nn(-c3cccc(F)c3)c3c2cnc2cc4c(cc23)OCO4)cc1,8.85% (inactive)
21,CC1CCc2c(sc3[nH]c(=O)c(C(=O)Nc4ccc(C(N)=O)cc4)c(O)c23)C1 (stereo not given),2.02% (inactive)
22,CNc1nc(C2CCN(C(=O)c3ccc4c(c3)OCCO4)C2)nc2c1CN(C)CC2 (stereo not given),-10.6% (inactive)

row,SMILES,inhibition
1,O=C(NCC1CC1)c1ccc2ccc(N3CCN(c4ncccn4)CC3)n2c1,-17.3% (inactive)
2,O=C(CCN1CCOC(Cn2cncn2)C1)N1CCCCC1 (stereo not given),1.57% (inactive)
3,Cc1cc(C)n2nc(C(=O)N3CCCC(Cc4[nH]ncc4C)C3)cc2n1 (stereo not given),-0.00929% (inactive)
4,Cc1cc(C(=O)N2CCCC2c2ccccc2C)on1 (stereo not given),0.669% (inactive)
5,CN(C(=O)Cn1c(=O)n(CCCC(=O)N2CCc3ccccc3C2)c(=O)c2ccccc21)C1CCCCC1,-62.2% (inactive)
6,Cc1nnc(-c2cnn(C)c2N)n1CC1CCCO1 (stereo not given),-0.964% (inactive)
7,COC1=C(OC)C(=O)C(C)=C(C)C1=O,3.62% (inactive)
8,Cc1ccc(-c2cn3ccn(-c4ccc(C)cc4C)c(=O)c3n2)cc1,6.15% (inactive)
9,CC(C)Cc1nnc(NC(=O)c2cc(=O)[nH]c3ccccc23)s1,-0.0201% (inactive)
10,c1cnc(N2CCC3(CCN(Cc4ccc5c(c4)OCO5)CC3)C2)nc1,6.59% (inactive)
11,CN(C(=O)COc1ncnc2c1cnn2-c1ccccc1)C1CCCCC1,1.52% (inactive)
12,O=S(=O)(Cc1noc(-c2ccc(OC(F)(F)F)cc2)n1)c1ccc(F)cc1,-2.05% (inactive)
13,O=C(c1cccc(F)c1)N1CCN(Cc2cc(=O)c3ccccc3[nH]2)CC1,2.84% (inactive)
14,Cc1cc(C)nc(SCc2nnc(Nc3ccccc3)s2)n1,0.95% (inactive)
15,Cc1nc2nc(NCc3ccccc3)[nH]n2c(=O)c1CCC(=O)N1CCCCC1C (stereo not given),2.27% (inactive)
16,CC(C)CN1[C@H]2CCN(C(=O)c3cccn3C)CC[C@@H]2Oc2ccccc2S1(=O)=O,-3.56% (inactive)
17,CCOC(=O)C1(C)C=C(Nc2ccc(C(=O)O)c(O)c2)C(=O)N1c1ccccc1 (stereo not given),-4.45% (inactive)
18,CC(C)n1ncc2c(C(=O)NCc3ccccc3CN(C)C)cc(C3CC3)nc21,-0.227% (inactive)
19,Cc1nc2sccn2c1CN1C[C@@H](c2ccccn2)[C@@]2(CCCCC(=O)N2)C1,5.2% (inactive)
20,CCCc1cc(=O)oc2cc(OCC(=O)NCc3ccc(OC)cc3)ccc12,1.51% (inactive)
21,CCc1ccc(C(=O)COc2ncnc3scc(-c4ccccc4)c23)cc1,4.6% (inactive)
22,CCN(c1ccccc1)S(=O)(=O)c1ccc2c(c1)OC(C)CN2C(C)=O (stereo not given),-10.2% (inactive)

row,SMILES,inhibition
1,CC1CCC(NC(=O)C2(C)Cc3ccccc3C(=O)N2Cc2ccccc2)CC1 (stereo not given),-18.1% (inactive)
2,CSc1cccc(NC(=O)CCn2c(=O)c3cccn3c3ccccc32)c1,5.36% (inactive)
3,CN1C(=O)C2CCCCN2c2ccc(C(=O)NC3CCCC3)cc21 (stereo not given),-1.37% (inactive)
4,COc1cccc(CC(NC(C)=O)C(=O)NC2CCN(C(=O)C3CCCCC3)CC2)c1 (stereo not given),5.13% (inactive)
5,Cc1ccc(S(=O)(=O)N2CCN(C(=O)CN3CCc4ccccc43)CC2)cc1,-5.22% (inactive)
6,O=C(NCc1ccc(Cl)cc1)C1CCN(c2nccn3nc(-c4ccccc4)cc23)CC1,-35.4% (inactive)
7,Cc1nccn1-c1cc(N2CCCC2)nc2ccnn12,-3.6% (inactive)
8,O=C(c1cc(=O)[nH]c2ccccc12)N1CCN(Cc2cn3ccccc3n2)CC1,-8.75% (inactive)
9,CCOc1ccc(NC(=O)Cn2c(=O)n(CCC(=O)N3CCc4ccccc4C3)c(=O)c3ccccc32)cc1,3.17% (inactive)
10,OCCN1CCN(CC(O)COCCOc2ccc(Cl)cc2)CC1 (stereo not given),6.76% (inactive)
11,C=C1Nc2ccccc2C(=O)N1c1cccc(NC(=O)c2ccc(F)cc2)c1,1.49% (inactive)
12,C=C1CCC2[C@](C)(CCC[C@]2(C)C(=O)OC)[C@H]1CCc1ccoc1C[N+](C)(C)Cc1ccccc1 (stereo not given in full),19.4% (inactive)
13,O=C(Cc1ccccc1)Nc1ccc(-c2nc3cnccc3o2)c(O)c1,31.5% (active)
14,CC1CCc2nc3ccccc3c(C(=O)OCC(=O)Nc3ccc4ccccc4c3)c2C1 (stereo not given),-6.5% (inactive)
15,O=C(C1CCN(c2cnc3nccnc3c2)CC1)N1CCN(C2CCCCC2)CC1,-29.4% (inactive)
16,CCCn1nccc1C(=O)NC[C@H]1C[C@@]2(C)[C@@H](O)CCCC[C@H]2N1C(C)=O,4.78% (inactive)
17,COc1ccc(C(=O)NC(C(=O)OCC(=O)c2ccc(C)cc2)C(C)C)cc1OC (stereo not given),3.56% (inactive)
18,Cc1cc2nc(N3CCOCC3)n(CC(=O)Nc3ccccc3F)c(=O)c2n1C,-0.476% (inactive)
19,CCOC(=O)c1noc2nc(C)n(Cc3nc(-c4ccccc4)oc3C)c(=O)c12,1.79% (inactive)
20,CCS(=O)(=O)c1cccc(C(=O)Nc2c(C(N)=O)oc3ccccc23)c1,1.8% (inactive)
21,CCCCCCSc1ncnc2c1sc1nc(-c3ccccc3)c3c(c12)CC(C)(C)OC3,1.19% (inactive)
22,CCc1ccc(-n2c(=O)c3ccccc3n(CC(=O)NCCC3=CCCCC3)c2=O)cc1,8.71% (inactive)

row,SMILES,inhibition
1,O=C1CCCC2=C1C(c1ccc(O)cc1)n1ncc(C(=O)Nc3ccccc3)c1N2 (stereo not given),1.67% (inactive)
2,Cn1c(SCc2ccc(Cl)cc2)nnc1-c1ccc2c(c1)OCCO2,-49.5% (inactive)
3,COc1ccccc1CN1C[C@@H]2C[C@@H](O)CN2C[C@@H]1Cc1ccccc1,-13% (inactive)
4,Cc1nc(Nc2ccccn2)cc(C2CCCN2C(=O)c2cccnc2)n1 (stereo not given),-7.09% (inactive)
5,Cc1cnn(CC(=O)N2CCCCCC2c2ccncc2)c1 (stereo not given),-1.92% (inactive)
6,O=C(Nc1ccc(F)cc1F)c1csc2c1CCCCC2,3.29% (inactive)
7,NC(=O)c1c(NC(=O)c2ccccc2Oc2ccccc2)sc2c1CCN(Cc1ccccc1)C2,-143% (inactive)
8,O=C(CSc1ncnc2c1sc1cccc(F)c12)N1CCCCCC1,-136% (inactive)
9,CCc1cnc(N2CCC3(CCN(C(=O)c4cccnc4)C3)CC2)nc1,1.31% (inactive)
10,COc1cccc(CN2CCCC2c2noc(C3CC3)n2)c1 (stereo not given),0.378% (inactive)
11,COc1cc(C(=O)Nc2ccc(-c3nc4cnccc4o3)cc2)cc(OC)c1OC,5% (inactive)
12,CCc1cc(C(=O)NC2CC(C)(C)Cc3nc(N4CCCC4)ncc32)no1 (stereo not given),-17.3% (inactive)
13,Cc1csc2nc(COc3ccccc3NC(=O)c3ccccc3)cc(=O)n12,-2.52% (inactive)
14,O=C1CCC2C(c3ccc4c(c3)OCO4)CC1N2Cc1ccccc1 (stereo not given),-3.81% (inactive)
15,Cc1ccc(NC(=O)N2CCN3CCCCC3C2)c(C)c1 (stereo not given),-0.822% (inactive)
16,Cc1ccccc1CNC(=O)CCc1nc2ccccc2c(=O)n1C,-6.78% (inactive)
17,Cc1cccc(NC(=O)CCc2nnc3ccc(NCc4ccc5c(c4)OCO5)nn23)n1,-2.6% (inactive)
18,O=C(Nc1ccc(-c2nc3cnccc3o2)c(O)c1)c1ccc(-c2ccccc2)cc1,5.05% (inactive)
19,O=C(CCc1nc(-c2cccnc2)no1)Nc1cc(Cl)ccc1O,-16.2% (inactive)
